Molecules are shown by their SMILES. Inconclusive results are not listed. The source made the active and inactive calls. Unless noted, no stated cut-off is given here; in the data, active means potency below about 10 µM; inactive means the rest.

The target in one experiment is Lysosomal acid glucosylceramidase (Homo sapiens) (UniProt P04062). Put plainly: Glucocerebrosidase-p2 (AID 348). Further: potency means the concentration at half of the fitted maximal effect. Particulars: purified GBA, blue fluorogenic substrate, 40 min. In outline: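 Compounds titrated from 0.6 nM upwards against 0.2 nM enzyme in pH 5.9 citric acid/KH2PO4, taurocholate, tween-20; blue fluorogenic substrate 80 uM, 40 min room temperature, stopped and read Ex 365/Em 440 for AC50.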
Sequence of Lysosomal acid glucosylceramidase (Homo sapiens) (P04062 whole entry, looked up): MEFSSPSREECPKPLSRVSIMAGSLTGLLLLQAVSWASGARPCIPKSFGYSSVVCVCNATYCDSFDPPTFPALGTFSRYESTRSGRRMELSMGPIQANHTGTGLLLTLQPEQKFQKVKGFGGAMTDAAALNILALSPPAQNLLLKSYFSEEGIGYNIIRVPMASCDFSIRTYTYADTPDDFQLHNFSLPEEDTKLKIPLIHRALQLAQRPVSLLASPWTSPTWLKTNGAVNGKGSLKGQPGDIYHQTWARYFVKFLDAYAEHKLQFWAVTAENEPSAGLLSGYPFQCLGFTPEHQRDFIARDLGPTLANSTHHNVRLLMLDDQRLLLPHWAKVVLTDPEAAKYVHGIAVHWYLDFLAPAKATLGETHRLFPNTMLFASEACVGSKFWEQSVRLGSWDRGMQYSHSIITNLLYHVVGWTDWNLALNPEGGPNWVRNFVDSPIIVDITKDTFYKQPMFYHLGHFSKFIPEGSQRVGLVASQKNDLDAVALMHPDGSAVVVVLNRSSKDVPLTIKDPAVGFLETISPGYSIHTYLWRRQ
For the compound `COc1cccc(Cn2c(=O)c(-c3cccs3)nc3cnc(N4CCN(C)CC4)nc32)c1`, the Potency is > 11.4 µM (inactive).
Same read-out and setting: next, `Cn1c(=O)c(-c2ccc(Cl)cc2)nc2cnc(Oc3ccccc3)nc21`: > 11.4 µM (inactive).
Regarding `CCNc1ncc2nc(-c3ccccc3)c(=O)n(-c3ccc(OC)cc3)c2n1`, the Potency was > 11.4 µM (inactive).
Still for that read-out and setting: next, `O=C(c1ccncc1)N1CCC2(CC1)CN(c1ccc(-c3ccccc3)cc1)C2`: > 11.4 µM (inactive); `N#Cc1ccc(CN2CC3(CCN(C(=O)c4ccncc4)CC3)C2)cc1`: > 11.4 µM (inactive); `COCCn1c(=O)c(-c2ccc(OC)cc2)nc2cnc(Oc3cccc(Cl)c3)nc21`: > 11.4 µM (inactive).
On the same count and under the same terms, the same measure for `COc1ccc(-c2nc3cnc(N4CCN(C)CC4)nc3n(CCC#N)c2=O)cc1`: > 11.4 µM (inactive).
For `O=C(c1cc(C(F)(F)F)cc(C(F)(F)F)c1)N1CCC2(CCCN(c3ccccn3)C2)CC1`, the Potency is > 11.4 µM (inactive).
Still for that read-out and setting: the same measure for `O=S(=O)(c1ccccc1)N1CCC2(CCN(c3ncccn3)CC2)CC1`: > 11.4 µM (inactive); for `O=S(=O)(c1ccccc1)N1CCC[C@@]2(CCN(C(c3ccccc3)c3ccccc3)C2)C1`: > 11.4 µM (inactive); for `O=S(=O)(c1ccccc1)N1CCC2(CCCN(Cc3ccccc3)C2)CC1`: > 11.4 µM (inactive).
Still for that read-out and setting: the same measure for `O=C(c1csnn1)N1CCC2(CCCN(c3ccccn3)C2)CC1`: > 11.4 µM (inactive).
Same read-out and setting: next, `COc1ccc(C(=O)N2CCC3(CCCN(Cc4nccs4)C3)CC2)cc1`: > 11.4 µM (inactive).
In the case of `COc1ccc(CNc2nc(-c3ccccc3CN(C)C)nc3ccccc23)c(OC)c1`, the Potency is > 11.4 µM (inactive).
Consider `Cn1cccc1C(=O)N1CCC2(CCCN(Cc3nccs3)C2)CC1`, for which the Potency was > 11.4 µM (inactive).
Take `Cn1c(=O)cnc2cnc(Nc3ccccc3)nc21`: the Potency was > 11.4 µM (inactive).
On to `O=c1c(-c2cccs2)nc2cnc(Oc3ccccc3)nc2n1-c1ccccc1`, for which the Potency is > 11.4 µM (inactive).
Take `O=C(c1cnccn1)N1CCC2(CC1)CN(Cc1ccccc1)C2`: the Potency was > 11.4 µM (inactive).
The same measure, in the same setting: the same measure for `O=C(Oc1ccccc1)N1CCC2(CCCN(c3cccc(-c4ccccc4)c3)C2)CC1`: > 11.4 µM (inactive); for `CS(=O)(=O)N1CCC2(CCN(Cc3ccc(C#N)cc3)CC2)CC1`: > 11.4 µM (inactive).
`COc1ccc(C(=O)N2CCC3(CCCN(c4ccncc4)C3)CC2)cc1`: the Potency was > 11.4 µM (inactive).
Still for that read-out and setting: next, `CC(=O)N1CCC2(CCN(Cc3ccc(C#N)cc3)CC2)CC1`: > 11.4 µM (inactive); `COc1ccccc1CNc1cc(-c2cccc(NS(C)(=O)=O)c2)ncn1`: > 11.4 µM (inactive); `O=C(Oc1ccccc1)N1CCC2(CCCN(c3ncccn3)C2)CC1`: > 11.4 µM (inactive).
On the same count and under the same terms, the same measure for `COc1ccc(-n2c(=O)c(-c3ccc(Cl)cc3)nc3cnc(N4CCOCC4)nc32)cc1`: > 11.4 µM (inactive).
Same read-out and setting: next, `N#Cc1ccc(CN2CCCC3(CCN(C(=O)c4cnccn4)CC3)C2)cc1`: > 11.4 µM (inactive); `O=C(c1ccncc1)N1CCC2(CCCN(c3ncccn3)C2)CC1`: > 11.4 µM (inactive).
As for `O=C(c1csnn1)N1CCC2(CCCN(c3ccc(-c4ccccc4)cc3)C2)CC1`, the Potency is > 11.4 µM (inactive).
On the same count and under the same terms, next, `Cn1c(=O)c(-c2ccccc2)nc2cnc(Oc3ccccc3)nc21`: > 11.4 µM (inactive); `O=C(c1ccco1)N1CCC2(CC1)CCN(c1ccccn1)CC2`: > 11.4 µM (inactive); `Cc1noc(C)c1C(=O)N1CCC2(CC1)CCN(C(c1ccccc1)c1ccccc1)CC2`: > 11.4 µM (inactive).
In the case of `COc1ccc(Oc2ncc3nc(-c4cccs4)c(=O)n(Cc4cccc(OC)c4)c3n2)cc1`, the Potency is > 11.4 µM (inactive).
Turning to `O=C(c1ccncc1)N1CCC2(CCN(Cc3cc(C(F)(F)F)cc(C(F)(F)F)c3)CC2)CC1`, the Potency is > 11.4 µM (inactive).
Same read-out and setting: the same measure for `O=C(c1cccc(F)c1)N1CCC2(CC1)CCN(c1ccccn1)CC2`: > 11.4 µM (inactive).
On the same count and under the same terms, the same measure for `COc1ncc2nc(C)c(=O)n(CCC#N)c2n1`: > 11.4 µM (inactive); for `CCNc1ncc2nc(-c3ccc(Cl)cc3)c(=O)n(C3CC3)c2n1`: > 11.4 µM (inactive); for `Cc1cccc(CNc2cc(-c3ccc(N(C)C)cc3)ncn2)c1`: > 11.4 µM (inactive).
Same read-out and setting: next, `O=C(Oc1ccccc1)N1CCC2(CC1)CCN(c1ccccn1)CC2`: > 11.4 µM (inactive); `COc1ccc(C(=O)N2CCC3(CCCN(c4ccc(-c5ccccc5)cc4)C3)CC2)cc1`: > 11.4 µM (inactive).

Test system in a further experiment: not listed separately
As to the kind of experiment: AP1 Signaling Pathway (AID 357; active means well fitted curve in either direction with a large enough effect, not every such curve was filed as active;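 further: ME-180 reporter cells stimulated with EGF at its EC50 level; on the % scale 0 is the no-effect control and ±100 the full control effect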). Particulars: ME-180 (cervical carcinoma) AP-1-bla reporter, EGF-induced, beta-lactamase ratio, 5 h; at 7.69 µM (top of the series) unless noted. The method in brief: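 Titration-series screen for positive or negative modulators of EC50 EGF-induced signaling in ME-180 cells carrying an AP-1-driven beta-lactamase reporter. After 5 hours at 37 degrees Celsius, CCF4 460nm/530nm emission ratio gave %Activity; AC50 values derived.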
For `CCNc1ncc2nc(-c3ccccc3)c(=O)n(-c3ccc(OC)cc3)c2n1`, the activity change, negative = inhibition is 27.6% (inactive).
On the same count and under the same terms, next, `N#Cc1ccc(CN2CC3(CCN(C(=O)c4ccncc4)CC3)C2)cc1`: 9.93% (inactive).
Same read-out and setting: next, `COc1ccc(-c2nc3cnc(N4CCN(C)CC4)nc3n(CCC#N)c2=O)cc1`: 23.4% (inactive); `O=C(c1cc(C(F)(F)F)cc(C(F)(F)F)c1)N1CCC2(CCCN(c3ccccn3)C2)CC1`: 10.7% (inactive).
Take `O=S(=O)(c1ccccc1)N1CCC2(CCCN(Cc3ccccc3)C2)CC1`: the activity change, negative = inhibition was 10.9% (inactive).
With `O=C(c1csnn1)N1CCC2(CCCN(c3ccccn3)C2)CC1`, the activity change, negative = inhibition is -4.82% (inactive).
Same read-out and setting: the same measure for `COc1ccc(C(=O)N2CCC3(CCCN(Cc4nccs4)C3)CC2)cc1`: -4.03% (inactive).
`Cn1cccc1C(=O)N1CCC2(CCCN(Cc3nccs3)C2)CC1`: the activity change, negative = inhibition is -3.56% (inactive).
Regarding `O=c1c(-c2cccs2)nc2cnc(Oc3ccccc3)nc2n1-c1ccccc1`, the activity change, negative = inhibition is 3.02% (inactive).
For `O=C(c1cnccn1)N1CCC2(CC1)CN(Cc1ccccc1)C2`, the activity change, negative = inhibition was -15.8% (inactive).
On the same count and under the same terms, the same measure for `CS(=O)(=O)N1CCC2(CCN(Cc3ccc(C#N)cc3)CC2)CC1`: 3.08% (inactive); for `COc1ccc(C(=O)N2CCC3(CCCN(c4ccncc4)C3)CC2)cc1`: 7.18% (inactive).
Same read-out and setting: next, `CC(=O)N1CCC2(CCN(Cc3ccc(C#N)cc3)CC2)CC1`: -3.09% (inactive).
Turning to `N#Cc1ccc(CN2CCCC3(CCN(C(=O)c4cnccn4)CC3)C2)cc1`, the activity change, negative = inhibition is -6.06% (inactive).
Same read-out and setting: next, `O=C(c1ccncc1)N1CCC2(CCCN(c3ncccn3)C2)CC1`: -5.83% (inactive); `O=C(c1ccco1)N1CCC2(CC1)CCN(c1ccccn1)CC2`: -7.81% (inactive).
For the compound `Cc1noc(C)c1C(=O)N1CCC2(CC1)CCN(C(c1ccccc1)c1ccccc1)CC2`, the activity change, negative = inhibition is -6.81% (inactive).
In the case of `O=C(c1ccncc1)N1CCC2(CCN(Cc3cc(C(F)(F)F)cc(C(F)(F)F)c3)CC2)CC1`, the activity change, negative = inhibition is 2.71% (inactive).
The same measure, in the same setting: the same measure for `O=C(c1cccc(F)c1)N1CCC2(CC1)CCN(c1ccccn1)CC2`: -6.05% (inactive).
The same measure, in the same setting: the same measure for `O=C(Oc1ccccc1)N1CCC2(CC1)CCN(c1ccccn1)CC2`: -11.8% (inactive); for `COc1ccc(C(=O)N2CCC3(CCCN(c4ccc(-c5ccccc5)cc4)C3)CC2)cc1`: -8.58% (inactive).
